Several values for one entry are separate records, joined by “and”; a condition that tells them apart may be missing. Equal entries are not always repeated. Activity calls are given as the source filed them. Calls come from the whole dose curve; as a rule, active = well fitted curve in either direction with a large enough effect; inconclusive = small, poorly fitted or top-dose-only effect; inactive = no such curve, though single readings can be large or run the other way.

This passage reports Potency results from PubChem BioAssay AID2111 (National Center for Advancing Translational Sciences (NCATS), 2009).

For this assay, the target named is Lysosomal alpha-glucosidase (Homo sapiens) (UniProt P10253). The assay can be described thus: Confirmation of Inhibitors and Activators of Human alpha-Glucosidase From Spleen Homogenate Using an Alternate Red Fluorescent Susbtrate. The following applies: resorufin-glucoside fluorescence; series mostly up to 62.8 µM. An excerpt:
NIH Chemical Genomics Center [NCGC] NIH Molecular Libraries Probe Production centers Network [MLPCN] MLPCN Grant: 1R03MH084841-01 Assay Submitter (PI): Wei Zheng NCGC Assay Overview: Alpha-glucosidase is responsible for hydrolysis of terminal, non-reducing 1,4-linked alpha-D-glucose residues with release of alpha-D-glucose. It is a lysosomal hydrolase that is required for the degradation of a small percentage (1-3%) of cellular glycogen in human. Deficiency of this enzyme results in glycogen-storage disease type II (GSDII), also referred to as Pompe disease, an autosomal recessive disorder. Structurally normal glycogen is accumulated in lysosomes and cytoplasm in affected patients, primarily in muscle tissues. Excessive glycogen storage within lysosomes may interrupt normal functioning of other organelles and leads to cellular injury. In turn, this leads to enlargement and dysfunction of the entire organ involved (eg, cardiomyopathy and muscle weakness). It has reported that the improper folding and trafficking of alpha-glucosidase resultinged from the genetic mutations may account for a significant number of Pomrope patients. […] We optimized this alpha-glucosidase assay in 1536-well plate format for identifying the novel small molecule inhibitors with the structures other than the sugar analogs in order to develop the new pharmacological chaperones. In particular, this assay is directed towards discovering compounds active in a more natural setting, tissue homogenate, that may have been missed by screens of the purified enzyme under more stringent conditions. This assay attempted to confirm hits from the primary screening using an alternate fluor than the primary screen used.
NCGC Assay Protocol Summary: This is a fluorogenic enzyme assay with Resorufin-alpha-D-glucopyranoside as the substrate and human spleen homogenate containing alpha-glucosidase as the enzyme preparation. Upon hydrolysis of this fluorogenic substrate, the resulting product, resorufin (which excites at 573 nm and emits at 610 nm) can be detected by a fluorescence plate reader. Data were normalized to the controls for basal activity (without enzyme) and 100% activity (with enzyme). The AC50 values were determined from concentration-response data modeled with the standard Hill equation. Assay buffer: 50 mM citric acid (titrated with potassium phosphate to pH 5.0), 0.01% Tween-20 (pH 5.0 is an optimal condition for this enzyme assay) 1536-well assay protocol for the alpha-glucosidase from human spleen homogenate: (1) Add 2 ul/well spleen homogenate (1 ug) (2) Add 23 nL compounds in DMSO solution. The final titration was 0.5 nM to 58 uM. (3) Add 2 ul of substrate (1 mM final) (4) Incubate at 37 C for 40 min (5) Add 2 ul stop solution (1M NaOH and 1M Glycine mixture, pH 10) (6) Detect the assay plate in a ViewLux plate reader (PerkinElmer) with […]. Keywords: Alpha-glucosidase, Pompe Disease, pharmacological chaperone, chaperone therapy, high throughput screening, alpha-glucosidase inhibitor, MLSMR, MLSCN, NIH Roadmap, qHTS and NCGC
`CC(=O)Nc1ccc(S(=O)(=O)N2CCN(c3ccc(C(C)=O)cc3)CC2)cc1`: the Potency entry was “inactive”. As for `OCCNc1nc(-c2cccs2)nc2ccccc12`, the entry is “inactive”. As for `CCCN1CNc2c(c(=O)[nH]c(=S)n2CCc2cccs2)C1`, the figure is 31.6 µM (active); as for `CC(=O)c1ccc(N2CCN(S(=O)(=O)c3ccc4c(c3)CCCN4C(C)=O)CC2)cc1`, “inactive”. As for `CC(=O)c1ccc(N2CCN(S(=O)(=O)c3ccc4c(c3)C(Cl)(Cl)C(=O)N4)CC2)cc1`, the figure is 20.6 µM [inhibitor] (active) and 32.6 µM [inhibitor] (active). Regarding `CCCN1CNc2c(c(=O)[nH]c(=S)n2CCc2ccc(Cl)c(Cl)c2)C1`, the Potency was 8.91 µM (active). `CCCN1CNc2c(c(=O)[nH]c(=S)n2CCc2c(Cl)cccc2Cl)C1`: the Potency was 5.01 µM (active). As for `O=C1Cc2cc(S(=O)(=O)N3CCN(c4ccc(Cl)cc4)CC3)ccc2N1`, the entry is “inactive”. As for `CC(=O)c1ccc(N2CCN(S(=O)(=O)c3ccc4[nH]c(=O)oc4c3)CC2)cc1`, the entry is “inactive”; as for `CCCN1CNc2c(c(=O)[nH]c(=S)n2CCc2c(C)cccc2C)C1`, 2.82 µM (active); as for `CCCN1CNc2c(c(=O)[nH]c(=S)n2CCCc2ccccc2)C1`, 35.5 µM (active).
